PubChem BioAssay (NCI)
About 79,000 compounds went through this panel and 15% of them were active in at least one assay; those are over-represented in the sample as a whole. Values without a mark were called inactive. Active and inactive are the calls of the source. Rule as the data show it: active = growth inhibition above about 70%; inactive = the rest.

Assays:
[1] = NCI Yeast Anticancer Drug Screen. Data for the rad50 strain (AID 155);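 also: 0% = growth of vehicle-only cultures of the same strain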; settings: S. cerevisiae rad50 strain growth inhibition, stronger effect = higher value
How it was run: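 DNA repair mutant yeast, compound exposure, growth read-out; inhibition is taken relative to vehicle.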

[2] = NCI Yeast Anticancer Drug Screen. Data for the mec2-1 strain (AID 157); settings: S. cerevisiae mec2-1 strain, stronger effect = higher value
How it was run: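 Growth inhibition is read against vehicle-treated controls after compound exposure of the mec2-1 yeast strain, which is defective in DNA damage repair or cell cycle control.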

[3] = NCI Yeast Anticancer Drug Screen. Data for the sgs1 mgt1 strain (AID 161);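 also: 0% = growth of cultures given vehicle only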; settings: S. cerevisiae sgs1 mgt1 strain, stronger effect = higher value
How it was run: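 Compounds are added to genetically altered yeast, and growth is compared with cultures given vehicle alone to give percent inhibition.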

[4] = NCI Yeast Anticancer Drug Screen. Data for the cln2 rad14 strain (AID 165);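 also: 0% = growth equal to vehicle treated cultures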; settings: S. cerevisiae cln2 rad14 strain, stronger effect = higher value
How it was run: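 Growth inhibition, relative to vehicle-treated controls, is the read-out. The test organism is a yeast strain with defined genetic alterations, cln2 rad14.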

[5] = NCI Yeast Anticancer Drug Screen. Data for the bub3 strain (AID 167); settings: S. cerevisiae bub3 mutant strain, stronger effect = higher value
How it was run: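 In this screen, a yeast mutant lacking normal mitotic checkpoint function is challenged with compound. Relative growth versus vehicle gives the inhibition value.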

[6] = NCI Yeast Anticancer Drug Screen. Data for the mlh1 rad18 strain (AID 175); settings: S. cerevisiae mlh1 rad18 strain growth inhibition, stronger effect = higher value
How it was run: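 Cells of a genetically altered yeast strain, deficient in DNA damage repair, were treated with compound. Their growth was then compared with that of vehicle-treated cultures to give inhibition.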

[7] = at 5.0 µM (retest, dose inferred, filed as 0.5)
[8] = at 50.0 µM (retest, dose inferred, filed as 5.0)

SMILES | growth inhibition [1, 7] | growth inhibition [1, 8] | growth inhibition ([1]; at 50.0 µM) | growth inhibition [2, 7] | growth inhibition [2, 8] | growth inhibition ([2]; at 50.0 µM) | growth inhibition [3, 7] | growth inhibition [3, 8] | growth inhibition ([3]; at 50.0 µM) | growth inhibition [4, 7] | growth inhibition [4, 8] | growth inhibition ([4]; at 50.0 µM) | growth inhibition [5, 7] | growth inhibition [5, 8] | growth inhibition ([5]; at 50.0 µM) | growth inhibition [6, 7] | growth inhibition [6, 8] | growth inhibition ([6]; at 50.0 µM)
Oc1c(Cl)cccc1-c1ccccc1 | 2% | -5% | 20.1% | -21% | 0% | 12.2% | 1% | 10% | 36.9% | 1% | -14% | 1.9% | 7% | -4% | 4.45% | -1% | 8% | 67.8%
C/C(=N\NC(=O)N/N=C(\C)c1ccccn1)c1ccccn1 | 0% | 16% | -6.55% | -18% | -16% | 16.8% | 7% | 24% | 35.9% | -21% | 1% | 2.95% | 2% | -13% | 35.5% | 14% | -6% | -5.95%
C[C@]12CC[C@@H]3c4cc(OCC(F)(F)F)c(O)cc4CC[C@H]3[C@@H]1CC[C@@H]2O | -3% | 97% (active) | 98.6% (active) | -5% | 99% (active) | 98.5% (active) | 10% | 99% (active) | 98.8% (active) | -13% | 97% (active) | 98.2% (active) | 5% | 99% (active) | 98.8% (active) | -6% | 98% (active) | 98.6% (active)
CC1=C(CO)C(=O)O[C@@H]([C@@H](C)[C@H]2CC[C@H]3[C@@H]4C[C@@H](O)C5=CC=CC(=O)[C@]5(C)[C@H]4CC[C@]23C)C1 | -2% | 41% | 71.2% (active) | -24% | 49% | 46% | -1% | -6% | 85.8% (active) | -1% | 47% | 55.2% | 0% | 40% | 60.6% | -22% | 36% | 90.5% (active)
c1cc[c]([Sn]([S]c2ccccn2)([c]2ccccc2)[c]2ccccc2)cc1 | 100% (active) | 99% (active) | 99.5% (active) | 100% (active) | 99% (active) | 99.5% (active) | 99% (active) | 99% (active) | 99.1% (active) | 99% (active) | 99% (active) | 97% (active) | 96% (active) | 99% (active) | 99.2% (active) | 99% (active) | 99% (active) | 99.2% (active)
CN(C)C(=S)N1C(=S)N(c2ccccc2)C(=Nc2ccccc2)C1=Nc1ccccc1 | -25% | -4% | 49.4% | -9% | -11% | -23.6% | -3% | -12% | -5% | -18% | -12% | -18.3% | -13% | -8% | -30.1% | -20% | -24% | -7.7%
O/N=C(/CN1CCN(c2ccccc2)CC1)c1ccccc1 | 1% | -1% | 45.4% | 0% | -2% | -14.4% | -4% | -3% | 10.7% | 2% | 1% | -68.2% | -2% | -2% | 13.4% | 1% | -4% | -3.8%
CCCCCCCCC[n+]1cccc(C(=O)c2ccccc2)c1 | -1% | 53% | 51.6% | 4% | 56% | 24.8% | -165% | 77% (active) | 72.7% (active) | -4% | 42% | 3.95% | 0% | 70% (active) | 82.5% (active) | 36% | 78% (active) | 72.7% (active)
